# From PubChem BioAssay (NCATS)
# Inconclusive results are not listed. Values without a mark were called inactive. Activity calls are given as the source filed them. Calls follow the shape of the dose curve; as a rule, active = well fitted cell-killing curve with a large enough effect; inconclusive = small, poorly fitted or top-dose-only effect, or effect the other way; inactive = no such curve, though single readings can be large or run the other way.
# Test: Quantitative High-Throughput drug screen in 47 multiple myeloma cell lines against the NCATS MIPE library collection: MM1S_ATCC cell viability assay (AID 1918980); also: nearly all actives have a fitted effect of over 45% in size
# Conditions: MM1S myeloma viability, CellTiter-Glo ATP luminescence, 48 h; series mostly up to 45.8 µM; viability (% of control): at the top concentration
# From the text: PI: Beverly A. Mock Ph.D.
# Laboratory of Cancer Biology and Genetics,
# Center for Cancer Research, National Cancer Institute,
# National Institute of Health, Bethesda, Maryland
# Drug resistance and disease progression are common in multiple myeloma (MM) patients, underscoring the need for new therapeutic combinations. […] We hypothesized that effective combinations would reduce MYC expression and enhance p16 activity. […] These preclinical data identify potentially useful drug combinations for evaluation in drug-resistant MM and reveal potential mechanisms of combined drug sensitivity.
# Described herein is the primary MIPE qHTS used to cherrypick compounds. Validated compounds were then further tested for potential synergistic activiy.
# [1] Peat TJ, Gaikwad SM, Dubois W, Gyabaah-Kessie N, Zhang S, Gorjifard S, Phyo Z, Andres M, Hughitt VK, Simpson RM, Miller MA, Girvin AT, Taylor A, Williams D, D'Antonio N, Zhang Y, Rajagopalan A, Flietner E, Wilson K, Zhang X, Shinn P, Klumpp-Thomas C, McKnight C, Itkin Z, Chen L, Kazandijian D, Zhang J, Michalowski AM, Simmons JK, Keats J, Thomas CJ, Mock BA. Drug combinations identified by high-throughput screening promote cell cycle transition and upregulate Smad pathways in myeloma. Cancer Lett. 2023 Aug 1;568:216284. doi: 10.1016/j.canlet.2023.216284. Epub 2023 Jun 24. PMID: 37356470; PMCID: PMC10408729.
# SEQUENCE No. (e.g., 1, 2, 3, etc.); […] (e.g., Cells, Incubation, Reagent, etc.); VALUE and DESCRIPTION.
# 1; Cells; 5 uL; white, solid bottom 1536-well Greiner assay plate.
# 2; Compounds; 23 nL; Kalypsis pin tool (Wako USA) equipped with a 1536-well pin head to transfer to the assay plates.
# 3; Incubation; 48 hours; 37C incubation.
# 4; Reagent;5uL; CellTiter Glo (Promega).
# 5; Detector; 425V; Luminescence; Viewlux PerkinElmer.
# NOTES (numbers refer to Sequence numbers above)
# 1. The cell-based screening methods employed in this study were like those previously published. Briefly, the corresponding myeloma cell lines were screened in 1,536-well plates with 500 cells, 5-uL per well for inhibition of cell viability (assessed by measuring ATP levels with CellTiterGlo).
# 2. NCATS MIPE 4.0 library of approved and investigational drugs were added using the Kalypsis pin tool. Wells treated with DMSO only for 100% viability and media only for 0% viability were used as controls.
# 3. The assay plates were covered and incubated for 48 hours in a 37C, 5% CO2 incubator with controlled humidity.
# 4. After 48 hours, CellTilter-GloTM luminescent substrate mix (Promega) reagent was added to the assay plate and plates we incubated for 5 min at room temperature.
# 5. Signal was measured as median relative luminescence units on a ViewLux (PerkinElmer) multiplate reader.
# [1] Heske CM, Davis MI, Baumgart JT, Wilson K, Gormally MV, Chen L, Zhang X, Ceribelli M, Duveau DY, Guha R, Ferrer M, Arnaldez FI, Ji J, Tran HL, Zhang Y, Mendoza A, Helman LJ, Thomas CJ. Matrix Screen Identifies Synergistic Combination of PARP Inhibitors and Nicotinamide Phosphoribosyltransferase (NAMPT) Inhibitors in Ewing Sarcoma. Clin Cancer Res. 2017 Dec 1;23(23):7301-7311. doi: 10.1158/1078-0432.CCR-17-1121. Epub 2017 Sep 12. PMID: 28899971; PMCID: PMC6636827.
# Potency is read from the fitted curve at half-maximal effect.
SMILES,Potency,viability (% of control) [%]
COc1ccc(-c2oc3cc(OC)ccc3c2C(=O)c2ccc(C#N)cc2)cc1,10.5 µM (active),–
CN(C)c1ccc(Nc2nc(N)n(C(=O)c3c(F)cccc3F)n2)cc1,14.8 µM (active),–
OCCn1cc(-c2cnc3nnn(Cc4ccc5ncccc5c4)c3n2)cn1,9.35 µM (active),–
Cc1csc(NC(=O)c2sc3nc4c(c(C(F)(F)F)c3c2N)CCC4)n1,13.2 µM (active),–
CC(C)(Sc1ccc(CCN(CCCCC2CCCCC2)C(=O)NC2CCCCC2)cc1)C(=O)O,4.18 µM (active),–
COc1ccc(-c2ccc3c(N4CCOCC4)nc(N4C[C@@H](C)O[C@@H](C)C4)nc3n2)cc1CO,0.469 µM (active),–
CC(C)(C)NCC(O)c1ccc(O)c(CO)c1 (stereo not given),0.059 µM (active),–
O=C(Nc1cccnc1)N1CCC(Cc2cccc(Oc3ccc(C(F)(F)F)cn3)c2)CC1,14.8 µM (active),–
CC(=O)Oc1ccccc1C(=O)O,5.26 µM (active),–
O=C(C1CC1)N1CC[C@@H](Cn2c(-c3ccc(-c4ccc5occc5c4)cc3)nc3cnccc32)C1,–,114
Cn1cc(-c2ccc3nnc(C(F)(F)c4ccc5ncccc5c4)n3n2)cn1,8.33 µM (active),–
Clc1ccc(Nc2nnc(Cc3ccncc3)c3ccccc23)cc1,18.7 µM (active),–
Cc1ccc(N(CC2=NCCN2)c2cccc(O)c2)cc1,20.9 µM (active),–
Cc1cc(Nc2nc(N[C@@H](C)c3ncc(F)cn3)ncc2Cl)n[nH]1,3.32 µM (active),–
COc1ccc(-c2ccc3c(N4CCOC[C@H]4C)nc(N4CCOC[C@H]4C)nc3n2)cc1CO,0.0526 µM (active),–
CCCc1nc2c(C)cc(-c3nc4ccccc4n3C)cc2n1Cc1ccc(-c2ccccc2C(=O)O)cc1,26.4 µM (active),–
CCCS(=O)(=O)Nc1ccc(F)c(C(=O)c2c[nH]c3ncc(-c4ccc(Cl)cc4)cc23)c1F,7.43 µM (active),–
CCOc1ccn(-c2ccc(F)cc2)c(=O)c1C(=O)Nc1ccc(Oc2ccnc(N)c2Cl)c(F)c1,16.6 µM (active),–
COc1cccc2cc(-c3nc(C4CCC(C(=O)O)CC4)n4ncnc(N)c34)[nH]c12 (stereo not given),0.469 µM (active),–
O=S(=O)(N=Cc1c(O)ccc2ccccc12)c1cccs1,0.0209 µM (active),–

SMILES,Potency,viability (% of control) [%]
COCC(=O)NCC=Cc1ccc2ncnc(Nc3ccc(Oc4ccc(C)nc4)c(C)c3)c2c1,26.4 µM (active),–
NC(=O)c1ccc(-c2nc(-c3ccc4c(c3)OCO4)c(-c3ccccn3)[nH]2)cc1,–,138
NC[C@H](O)c1ccc(O)c(O)c1,23.5 µM (active),–
CNC(=O)c1ccc(N2C(=S)N(c3ccc(C#N)c(C(F)(F)F)c3)C(=O)C2(C)C)cc1F,18.7 µM (active),–
O=C(c1cc(Cc2n[nH]c(=O)c3ccccc23)ccc1F)N1CCN(C(=O)C2CC2)CC1,23.5 µM (active),–
Cc1cc2c(C(C)C)c(O)c(O)c(C=O)c2c(O)c1-c1c(C)cc2c(C(C)C)c(O)c(O)c(C=O)c2c1O,16.6 µM (active),–
COc1ccc2c3n(c(=NC(=O)c4cccnc4)nc2c1OC)CCN3,2.64 µM (active),–
CCCS(=O)(=O)Nc1ccc(F)c(C(=O)c2c[nH]c3ncc(Cl)cc23)c1F,–,125
C[C@@H]1CN(Cc2ccc(F)cc2)[C@@H](C)CN1C(=O)c1cc2c(C(=O)C(=O)N(C)C)cn(C)c2cc1Cl,10.5 µM (active),–
Oc1cccc(-c2nc(N3CCOCC3)c3oc4ncccc4c3n2)c1,0.0679 µM (active),–
CC(C)C[C@H](NC(=O)[C@@H](O)[C@H](N)Cc1ccccc1)C(=O)O,18.7 µM (active),–
COc1ccc(C2=N[C@H](c3ccc(Cl)cc3)[C@H](c3ccc(Cl)cc3)N2C(=O)N2CCNC(=O)C2)c(OC(C)C)c1,2.09 µM (active),–
CCC(=O)N[C@H]1CC[C@H](C(=O)N(C)c2ccc(-c3nc4ccccc4o3)cc2)C1,5.26 µM (active),–
CC1(C)Cc2c(-c3ccccc3)c(-c3ccc(Cl)cc3)c(CC(=O)O)n2C1,26.4 µM (active),–
NCCc1ccc(O)c(O)c1,20.9 µM (active),–
Cc1c(CCOc2ccc(C(=O)O)cc2)c2cc(Cl)ccc2n1C(c1ccccc1)c1ccccc1,9.35 µM (active),–
CCC(C)(C)C(=O)O[C@H]1C[C@@H](C)C=C2C=C[C@H](C)[C@H](CC[C@@H]3C[C@@H](O)CC(=O)O3)[C@H]21,16.6 µM (active),–
Cc1c(CN2CCN(C(=O)C(C)C)CC2)sc2c(N3CCOCC3)nc(-c3cnc(N)nc3)nc12,0.132 µM (active),–
Cc1ccc(NC(=O)c2cccc(C(C)(C)C#N)c2)cc1Nc1ccc2ncn(C)c(=O)c2c1,6.62 µM (active),–
Cc1ccnc(NS(=O)(=O)c2ccc(NC(=O)Nc3ccc(S(=O)(=O)Nc4nccc(C)n4)cc3)cc2)n1,–,101
